TROY signal inh – inhibitors of TROY-dependent NF-kB signaling; Q293 LMP1-TROYcd NF-kB luciferase reporter, 4 h; inhibition, % at 10 µM; actives 0.98% (n = 360,000); AID 1347056;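 active means compounds whose plate-normalised and pattern-corrected inhibition of the luciferase reporter signal at the single screening dose is 50% or more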
aSyn 5UTR inh – 5' untranslated region of α-synuclein, MLPCN primary screen; alpha-synuclein 5'UTR reporter, inhibitor activity; inhibition, % (tested at 7.5 µM); actives 0.82% (n = 300,000); AID 1813; in the data active means inhibition above about 60%;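 further: H4 neuroglioblastoma cells stably carrying SNCA 5'UTR luciferase fusion; 0% = DMSO wells and 100% = positive control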
C8 TRAIL sens – caspase-8 TRAIL sensitization; NB7+C8 cells + TRAIL, ATPlite viability luminescence; inhibition (viability loss, TRAIL sensitization), % at 10 µM; actives 1% (n = 360,000); AID 624354;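 active means compounds causing at least 50% loss of cell viability in the single-dose screen, relative to plate controls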
HIF-2a inh – blocks HIF-2a reporter activity; 786-0 RCC cells HIF-2a reporter, luciferase luminescence, overnight; inhibition, % at 18.8 µM; actives 0.72% (n = 360,000); AID 624352;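 active means inhibition of the luminescence signal of 40% or more relative to plate controls, in a single-dose primary screen at 18.75 µM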
TWEAK-Fn14 inh – TWEAK-Fn14 signaling inhibition | TWEAK-stimulated Fn14 reporter cells, luciferase luminescence, 8 h | inhibition, % at 10 µM | actives 2% (n = 360,000) | AID 1159606; in the data active means inhibition above about 50%
HSP90 refold inh – blocks HSP90-mediated luciferase refolding in reticulocyte lysate; Rabbit reticulocyte lysate, luciferase refolding luminescence, 3 h; inhibition, % at 5.6 µM; actives 0.91% (n = 290,000); AID 1789;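 active means inhibition above the screen-wide mean plus 3 SD, computed separately per campaign, cut at about 16% in these data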;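 further: 0% = DMSO wells and 100% = 60 µM geldanamycin wells; inhibitors lower the luminescence because luciferase stays unfolded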
An asterisk follows results filed as active; x = no result shown. In the library only some 3.9% were active in any assay of this set; here they are far more common.

SMILES	TROY signal inh	aSyn 5UTR inh	C8 TRAIL sens	HIF-2a inh	TWEAK-Fn14 inh	HSP90 refold inh
CC(=O)c1cc2c(cc1C)CCCC2(C)C	1	x	4	14	-21	x
CC(C)CN1C(=O)CSCC1(C)C(=O)NCc1ccccc1 (stereo not drawn)	x	x	10	-2	x	x
CCc1cc2c(=O)oc(-c3ccc(F)cc3)nc2s1	9	-27	-2	-60	54*	0
COc1cc(OC)cc(-c2cc3cc4c(cc3cn2)OCO4)c1	-62	x	72*	-222	21	x
c1ccc(NCCSc2nc3ccccc3s2)cc1	-38	x	3	-152	-6	x
Cc1ccc(C(O)(C(=O)NN(C(=O)c2ccccc2)c2ccccc2)c2ccc(C)cc2)cc1	16	-4	-7	14	34	0
CCC(=O)Nc1cccc(SC)c1	-17	7	3	-5	99*	-4
Nc1nc2ccc(Cl)cc2cc1C(=O)NCCCN1CCOCC1	x	x	-17	7	x	x
COC(=O)c1ccc2c(=O)n(CCCCCC(=O)N3CCN(c4ccc(F)cc4)CC3)c(=O)[nH]c2c1	60*	-2	45	10	56*	10
COc1ccccc1C(=O)NC(=S)Nc1ccc(N2CCOCC2)c(Cl)c1	52*	-21	2	-51	-9	-2
O=C1C=CC2(C=C1)O[C@H](Cc1ccccc1)[C@@H](Cc1ccccc1)O2	87*	x	95*	92*	107*	x
O=C(Nc1cccc(Cl)c1)Nc1csc([N+](=O)[O-])c1	38	-60	24	-173	72*	3
COc1cc(OC)cc(C(=O)Nc2nc3ccccc3[nH]2)c1	-6	-189	53*	-196	-21	-4
O=C(CN1CCN(c2ncc(C(F)(F)F)cc2Cl)CC1)NCCNc1ncc(C(F)(F)F)cc1Cl	x	13	-12	26	76*	4
COC(=O)c1ccc(NC(=O)C(=O)N2CCCC2)cc1	-21	-148	25	-141	6	16*
FC(F)(F)c1nc(N2CCCC2)ncc1-c1nnnn1-c1ccccc1	18	8	16	17	51*	-1
Cc1ccc2nc(-c3ccccn3)oc2c1	-13	-21	67*	-89	53*	13
CC(=NN1CC(=O)NC1=O)c1ccc([N+](=O)[O-])o1	-9	x	5	-6	-6	x
Cc1ccc(-c2csc3ncnc(SCC(=O)O)c23)cc1	7	-18	-3	2	9	2
Cc1onc(-c2ccccc2Cl)c1C(=O)Nc1nc2c(s1)CCCC2	52*	-121	25	-198	-13	-3
C=CC(=O)Nc1cccc(Oc2ccnc(Nc3ccc(N4CCN(C)CC4)cc3)n2)c1	16	x	14	59*	-7	x
CCCC(=O)NC(c1cccs1)c1cc([N+](=O)[O-])c2cccnc2c1O (stereo not drawn)	0	30	39	14	11	-2
Cc1cc(C)c(C)c(OCCn2ccnc2)c1	20	11	4	9	111*	-2
CC1(C)Cc2c(sc(NC(=O)COc3ccc(Cl)cc3Cl)c2C(N)=O)C(C)(C)N1	-11	62*	23	3	-1	9
CC1(C(=O)NCc2ccccc2Br)CCN1C(=O)Cc1ccc(-c2ccccc2)cc1 (stereo not drawn)	17	x	6	12	10	x
SMILES	TROY signal inh	aSyn 5UTR inh	C8 TRAIL sens	HIF-2a inh	TWEAK-Fn14 inh	HSP90 refold inh
CC1(C(=O)Nc2ccc3c(c2)OCCO3)CN(S(C)(=O)=O)CC(=O)N1Cc1cccs1 (stereo not drawn)	x	x	-14	3	x	x
Cc1cc(C(=O)CSc2nc3ccccc3[nH]2)c(C)n1C	-15	-30	9	-198	-10	-3
COc1ccc(-n2c(=S)[nH]c3cc(C(=O)NCc4ccco4)ccc3c2=O)cc1OC	9	18	0	-1	4	-1
CCOc1ccc(Br)cc1CNCCN1CCOCC1	-7	-11	-23	13	3	-1
COc1ccc(-c2ccc(SCC(=O)N3c4ccccc4CC3C)nn2)cc1OC (stereo not drawn)	-4	18	32	-222	63*	0
Cc1ccc2[nH]c(CNC(=O)C3CCCCC3)cc2c1	53*	4	-16	-11	72*	3
O=S(=O)(c1ccc(OC(F)(F)F)cc1)N1CCC(O)(c2cccc(C(F)(F)F)c2)CC1	58*	22	7	15	16	2
CC(=N\Nc1ccccc1)/C(=N/O)C(=O)Nc1ccccc1	13	21	-11	-5	0	-3
OCC[C@H]1NCc2cc(CO)cc(-c3ccccc3)c21	-3	x	16	1	13	x
COc1ccccc1Cc1c(C(C)(C)C)nc2ccc(C)cn12	-33	x	-10	-102	8	x
Cc1c(/C=C/C(=O)c2cccs2)cnn1C	-28	-125	9	-168	-20	-1
CC(C)(C)OC(=O)N1CCc2onc(-c3ccccc3[N+](=O)[O-])c2C1=O	x	x	-6	-3	x	x
Cc1ccccc1Oc1ccc2c(c1)[C@@H]1C[C@H](N(C)C(=O)c3ccco3)[C@H]([C@H](C)O)C(=O)N1CC2	-5	x	-6	-17	-1	x
COC1(OC)C=CC(=O)C=C1NC(=O)c1ccccc1OC(C)=O	5	-26	-10	-2	63*	x
COc1cc2nc(CN(C)Cc3ccc(C(C)(C)C)cc3)[nH]c(=O)c2cc1OC	10	-1	65*	-18	-5	-2
COc1cc([N+](=O)[O-])ccc1NC(=O)CC1SC(=Nc2ccc(F)cc2)N(CCC2=CCCCC2)C1=O (stereo not drawn)	-1	16	23	-10	60*	3
CC(Oc1ccc(Cl)cc1Cl)C(=O)N(Cc1ccco1)C1CCS(=O)(=O)C1 (stereo not drawn)	x	8	-1	18	83*	1
S=C(Nc1ccccc1Cl)NC1CCN(Cc2ccccc2)CC1	13	9	-5	3	9	4
COc1ccc(-c2cc3nc(NCc4ccc(C)cc4C)n(C)c(=O)c3s2)cc1OC	26	x	23	-1	76*	x
Cc1cccc(NS(=O)(=O)c2cc(NC(=O)CC(=O)c3ccc([N+](=O)[O-])cc3)ccc2C)c1	x	-1	x	x	x	3
COc1ccc(C(=O)c2sc3nc(-c4ccccc4)ccc3c2N)cc1	-29	3	2	-47	2	-6
CN(C(=O)c1ccc2nc(N)sc2c1)c1ccccc1	-21	-13	0	1	1	3
CO[C@H]1CN(C)C(=O)c2ccc(NC(=O)NC(C)C)cc2OC[C@H](C)NC[C@H]1C	x	x	-4	11	x	x

High-throughput results from PubChem.
